8 compounds from PubChem BioAssay (NCI) can be followed below.

The panel holds about 83,000 compounds, 20% with a hit somewhere; the sample as a whole holds those more often.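 The test compound was applied at a single concentration to cells in 96-well plates for 48 hours, and percent growth was recorded.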 Unmarked numbers belong to inactive results. Activity calls are given as the source filed them. The calls were made as follows: active = growth percent below 10; inactive = the rest.

Test systems include K-562 leukemia; MALME-3M melanoma; MDA-MB-231 breast; RXF 393 renal; SF-268 CNS; SF-295 CNS; SF-539 CNS; UACC-257 melanoma; M14 melanoma; HCT-15 colon; HT29 colon; SNB-75 CNS; SNB-19 CNS; U251 CNS; SK-MEL-5 melanoma; UACC-62 melanoma; LOX IMVI melanoma; SK-MEL-28 melanoma; SK-MEL-2 melanoma.
Test in all cases: NCI-60 one-dose screen, 48 h (100 = growth as untreated, 0 = no growth, -100 = all killed)
Common to all, as to settings: 10 µM unless noted

With `O=C1NCN(CCO)CN1`, the growth with K-562 leukemia was 111%; with MALME-3M melanoma it was 92.6%; in the test on MDA-MB-231 breast, 125%; in the test with RXF 393 renal, 107%; in the test with SF-268 CNS it was 108%; in the test on SF-295 CNS it was 113%. Moreover, the growth in the test with SF-539 CNS is 93.3%; in the test with UACC-257 melanoma it was 96.7%; with M14 melanoma, 96.7%; with HCT-15 colon, 109%; in the test on HT29 colon, 99.8%; in the test with SNB-75 CNS, 100%. Further, the growth was 100% in the test with SNB-19 CNS; 109% in the test on U251 CNS; 106% with SK-MEL-5 melanoma; 92.8% in the test with UACC-62 melanoma; 103% in the test on LOX IMVI melanoma; 110% in the test on SK-MEL-28 melanoma. Also, the growth with SK-MEL-2 melanoma was 108%.
As for `CCN(CC)CCCCNc1c2ccccc2[n+](C)c2c1[nH]c1ccccc12`, the growth with K-562 leukemia was -20.8% (active); in the test with MALME-3M melanoma it was -63.9% (active); in the test on MDA-MB-231 breast, -0.507% (active); in the test on RXF 393 renal, -55.6% (active); with SF-268 CNS, -16.2% (active); in the test with SF-295 CNS it was -47.1% (active). Further, the growth in the test with SF-539 CNS was -40.6% (active); in the test on UACC-257 melanoma, -42.6% (active); in the test with M14 melanoma, -28.4% (active); in the test with HCT-15 colon it was 80.2%; with HT29 colon it was 0.443% (active); in the test with SNB-75 CNS, -49.8% (active). In addition, the growth in the test with SNB-19 CNS was -22.7% (active); in the test on U251 CNS, 0.218% (active); in the test on SK-MEL-5 melanoma it was -69.9% (active); in the test with UACC-62 melanoma it was -69.6% (active); in the test with LOX IMVI melanoma, -5.07% (active); in the test on SK-MEL-28 melanoma, -90.4% (active). Moreover, in the test on SK-MEL-2 melanoma, the growth is -90.7% (active).
Turning to `Cc1ccc(C(C)C)cc1NC(=O)Nc1ccc([N+](=O)[O-])cc1`, the growth in the test on K-562 leukemia is 18.2%; with MALME-3M melanoma it was 6.64% (active); in the test on MDA-MB-231 breast, 35.6%; in the test on RXF 393 renal, 90.8%; in the test with SF-268 CNS, 29.9%; in the test on SF-295 CNS, 4.2% (active). The growth was 29% in the test on SF-539 CNS; -5.55% (active) with UACC-257 melanoma; 22.3% in the test with M14 melanoma; 10.7% in the test on HCT-15 colon; 12.4% in the test with HT29 colon; 40.9% in the test with SNB-75 CNS. In addition, the growth with SNB-19 CNS is 20.1%; with U251 CNS, 15.4%; in the test on SK-MEL-5 melanoma, 16.7%; in the test with UACC-62 melanoma, 11.7%; in the test with LOX IMVI melanoma it was 5.39% (active); in the test on SK-MEL-28 melanoma, 22.4%. In addition, in the test with SK-MEL-2 melanoma, the growth was -2.75% (active).
As to `Oc1ccc(-c2nn(-c3ccccc3)cc2-c2nc3ccccc3s2)cc1`, the growth in the test with K-562 leukemia was 78.6%; with MALME-3M melanoma, 98.8%; with MDA-MB-231 breast, 81.5%; in the test on RXF 393 renal it was 104%; in the test on SF-268 CNS, 97.3%; in the test with SF-295 CNS, 106%. Moreover, the growth in the test with SF-539 CNS is 102%; in the test with UACC-257 melanoma, 107%; in the test with M14 melanoma, 101%; with HCT-15 colon, 81.6%; with HT29 colon, 112%; in the test with SNB-75 CNS, 101%. The growth with SNB-19 CNS was 93.9%; in the test with U251 CNS it was 94%; in the test with SK-MEL-5 melanoma, 92.3%; with UACC-62 melanoma it was 88.1%; in the test with LOX IMVI melanoma it was 78.4%; with SK-MEL-28 melanoma, 117%. For the same compound, the growth in the test on SK-MEL-2 melanoma was 135%.
For the compound `CCOC(=O)c1c2c(c(C)n1Cc1ccc(OC)cc1)-c1nc(N)ncc1CC2`, the growth with K-562 leukemia is 88.8%; in the test on MALME-3M melanoma it was 132%; with MDA-MB-231 breast, 97.2%; in the test with RXF 393 renal, 116%; in the test with SF-268 CNS, 110%; with SF-295 CNS, 104%. Further, the growth is 112% in the test on SF-539 CNS; 121% in the test on UACC-257 melanoma; 106% in the test with M14 melanoma; 113% in the test with HCT-15 colon; 110% in the test with HT29 colon; 103% with SNB-75 CNS. In addition, the growth in the test with SNB-19 CNS was 111%; with U251 CNS it was 106%; in the test on SK-MEL-5 melanoma it was 110%; in the test on UACC-62 melanoma it was 87.3%; in the test with LOX IMVI melanoma it was 104%; with SK-MEL-28 melanoma, 112%. Further, the growth in the test with SK-MEL-2 melanoma is 119%.
Consider `O=C1/C(=C/c2ccc3cccc(Cl)c3n2)SC(=S)N1CCc1ccc(O)cc1`, for which the growth in the test on K-562 leukemia is 86.2%; in the test on MALME-3M melanoma, 74.7%; with MDA-MB-231 breast it was 79.9%; with RXF 393 renal it was 103%; with SF-268 CNS, 84.9%; in the test on SF-295 CNS, 91.9%. Also, the growth is 86.9% in the test on SF-539 CNS; 100% in the test with UACC-257 melanoma; 90.8% in the test with M14 melanoma; 86.1% in the test with HCT-15 colon; 107% in the test on HT29 colon; 50.7% in the test on SNB-75 CNS. Also, the growth with SNB-19 CNS is 97.5%; in the test with U251 CNS it was 94%; with SK-MEL-5 melanoma, 95.8%; with UACC-62 melanoma, 68.4%; in the test with LOX IMVI melanoma, 80.7%; in the test on SK-MEL-28 melanoma it was 108%. For the same compound, the growth with SK-MEL-2 melanoma was 101%.
For the compound `O=C1c2ccccc2C(=O)c2c1cccc2-n1nnc2ccccc21`, the growth in the test with K-562 leukemia was 95.6%; in the test on MALME-3M melanoma, 132%; with MDA-MB-231 breast, 125%; in the test with RXF 393 renal it was 111%; with SF-268 CNS it was 103%; in the test with SF-295 CNS it was 120%. Further, the growth in the test with SF-539 CNS was 112%; in the test with UACC-257 melanoma, 127%; in the test on M14 melanoma, 127%; in the test on HCT-15 colon, 102%; in the test with HT29 colon, 106%; with SNB-75 CNS, 90.8%. Moreover, the growth with SNB-19 CNS is 104%; with U251 CNS it was 99.8%; in the test on SK-MEL-5 melanoma, 112%; in the test on UACC-62 melanoma it was 103%; with LOX IMVI melanoma, 100%; in the test with SK-MEL-28 melanoma, 118%. Moreover, the growth in the test with SK-MEL-2 melanoma is 79.3%.
Consider `O=C(Cn1ccnc1)NC(c1ccccc1)c1ccccc1`, for which the growth in the test on K-562 leukemia was 98.6%; in the test on MALME-3M melanoma it was 104%; in the test with MDA-MB-231 breast, 99.6%; in the test on RXF 393 renal, 104%; with SF-268 CNS, 97.7%; in the test with SF-295 CNS, 97.6%. Also, the growth in the test on SF-539 CNS is 86.2%; in the test with UACC-257 melanoma, 104%; in the test on M14 melanoma, 102%; with HCT-15 colon, 101%; in the test with HT29 colon, 104%; in the test with SNB-75 CNS it was 73.4%. The growth with SNB-19 CNS was 95.1%; in the test with U251 CNS, 101%; with SK-MEL-5 melanoma it was 99.8%; in the test on UACC-62 melanoma it was 89.7%; with LOX IMVI melanoma it was 98%; with SK-MEL-28 melanoma, 98.2%. Besides, in the test with SK-MEL-2 melanoma, the growth is 106%.
